The whole screen tested about 330,000 compounds, of which about 7,700 (2.3%) were called active. Where a call stands in place of a potency, no number is given. Not shown: some 26% with an inconclusive outcome. Calls follow the shape of the dose curve; as a rule, active = well fitted inhibition curve with a large enough effect; inconclusive = small, poorly fitted or top-dose-only effect, or effect the other way; inactive = flat fitted curve, though single readings scatter. This excerpt belongs to a sample that is enriched for actives.
Potency is read from the fitted curve at half-maximal effect.

A short description of this assay: qHTS screen for small molecules that inhibit ELG1-dependent DNA repair in human embryonic kidney (HEK293T) cells expressing luciferase-tagged ELG1. Also: nearly all actives have a fitted effect of over 55% in size. Conditions: HEK293T ELG1-luciferase reporter, luminescence, 16 h, DNA damage induced by 5-fluorouridine; series mostly up to 46.1 µM. In short, it runs like this:
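Reporter activity after DNA damage by 5-fluorouridine is monitored. Compound-treated cells incubate 16 hr at 37 °C, then ONE-Glo is added for 30 min before luminescence reading.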
On the technique in general: qHTS replaces the single test concentration by a dilution series.
Turning to `COc1cccc2c(N/N=C/c3ccco3)cc(C)nc12`, the Potency result is “inactive”. Consider `O=C(NCc1cccs1)C1CCN(S(=O)(=O)c2ccc(Cl)cc2)CC1`, for which the Potency result was “inactive”. Take `Cc1ccc(C(=O)OCC(=O)NCc2cc(C)c(O)c(C)c2)cc1S(=O)(=O)N1CCCCC1`: the Potency is 7.3 µM (active). With `O=C(Nc1cc(-c2nc3ncccc3o2)ccc1Cl)c1ccco1` the entry was “inactive”; with `CC(=O)NCCn1c(SCC(=O)Nc2ccc(C)cc2)nc2ccccc2c1=O`, “inactive”. With `CN(CC(=O)Nc1ccc(OC(F)F)cc1)S(=O)(=O)/C=C/c1ccccc1`, the Potency entry is “inactive”. On to `CCCN(CCC)CCCNC(=O)CNC(=O)c1nn(-c2ccc(OC)cc2)c(=O)c2ccccc12`, for which the Potency result is “inactive”. For `CC(=O)Oc1ccc2c(=O)oc(-c3ccc([N+](=O)[O-])cc3)nc2c1`, the Potency result is “inactive”. With `CC(C)n1cnc2c(NCc3ccccc3)cc(OCC3CCN(C)CC3)cc21` the entry was “inactive”; with `COc1ccc(CN2C(CC(=O)Nc3cccnc3)c3ccc(C(F)(F)F)cc3S2(=O)=O)cc1` (centres undefined), “inactive”; with `COc1ccc(N2CCN(C3CCCCC3NS(=O)(=O)c3ccccc3)CC2)cc1` (centres undefined), “inactive”.

For the molecule `O=C(O)c1cnn2c(C(F)(F)F)cc(-c3ccccc3)nc12`, the Potency result is “inactive”. `CC(=O)Nc1ccc(N2CCOCC2)c(C(=O)Nc2cccc(C)c2)c1`: the Potency result was “inactive”. On to `COc1ccc(N(CC(=O)NCc2ccc(F)cc2)C(=O)CCC(=O)Nc2nccs2)cc1`, for which the Potency result was “inactive”. Regarding `Fc1ccccc1/C=C1\CCCC2=C1Nc1ncnn1C2c1ccccc1F` (centres undefined), the Potency is 18.4 µM (active). For `COc1cc(NC(=O)COC(=O)c2cc(S(=O)(=O)N3CCOCC3)ccc2F)cc(OC)c1`, the Potency result is “inactive”. As for `CCCN1CCn2c3c(c4cc(Br)ccc42)CCCC31` (centres undefined), the Potency result was “inactive”. For the molecule `COc1ccccc1Oc1nc(-c2cccnc2)nc2ccccc12`, the Potency entry is “inactive”. On to `CCC(=O)N1CCCc2ccccc21`, for which the Potency result is “inactive”. Consider `COC(=O)CSC1=C(C#N)C(c2ccccc2OC)C(C(=O)OC)C(=O)N1` (centres undefined), for which the Potency result was “inactive”. Turning to `CCc1c(C)nc2c(-c3ccccc3)c(C)nn2c1Nc1ccc(NC(C)=O)cc1`, the Potency is 16.4 µM (active).

Regarding `CN1c2ccc(C=O)c3c(C=O)ccc(c23)N(C)C1(C)C`, the Potency was 6.51 µM (active). For `COc1ccc(-n2c(=O)[nH]c3cc(C(=O)NCCc4ccc(OC)c(OC)c4)ccc3c2=O)c(OC)c1` the value was “inactive”. As to `CN(Cc1nc2ccccc2s1)C(=O)c1ccc(F)cc1`, the Potency result is “inactive”.

Consider `N#Cc1ccc(Oc2cc(C(F)(F)F)nc(-c3ccccn3)n2)cc1`, for which the Potency entry is “inactive”. For `CCNC(=S)N(CCc1c(C)[nH]c2ccc(C)cc12)Cc1ccco1` the value was “inactive”; for `COc1ccc(CCNC(=O)C2CCCN(S(=O)(=O)c3ccc(OC)cc3)C2)cc1` (centres undefined), “inactive”; for `Cc1cccc(OCC(=O)Nc2ccc(NC(=O)c3ccco3)c(C)c2)c1`, “inactive”. Turning to `COc1ccc(NC(=O)CSc2nnc(-c3cccs3)n2Cc2ccco2)cc1OC`, the Potency is 20.6 µM (active).

For the molecule `COc1ccc2[nH]c(=O)c(CN(Cc3nnnn3CCc3ccccc3)CC3CCCO3)cc2c1` (centres undefined), the Potency entry was “inactive”. With `O=C(CSc1ccc2nnc(-c3ccccc3)n2n1)N1CCCc2ccccc21` the figure was 25.9 µM (active); with `CCN(CC)S(=O)(=O)c1ccc(N(C)Cc2ccc(C(F)(F)F)cc2)nc1`, “inactive”; with `O=C1c2ccccc2[C@@H]2C[C@@H](O)[C@H](Nc3ccccc3Cl)CCN12`, “inactive”.

Regarding `C=CCn1c(SCn2nnc3ccccc3c2=O)nnc1-c1ccc(Cl)cc1`, the Potency entry was “inactive”. For `O=S(=O)(c1ccc(SCc2ccc(Br)cc2)nc1)N1CCOCC1`, the Potency entry is “inactive”. `O=C(COC(=O)c1ccncc1)Nc1ccc2c(c1)OCO2`: the Potency entry is “inactive”. For `Cc1ccc(S(=O)(=O)NCC(=O)N2CCN(c3ccccn3)CC2)cc1` the value was “inactive”.

`COc1ccc(-c2c(C)cc3oc(=O)cc(-c4ccccc4)c3c2C)cc1C=O`: the Potency is 25.9 µM (active). `O=C(C1CCN(C2CCN(Cc3cccc4c3OCO4)CC2)CC1)N1CCOCC1`: the Potency entry was “inactive”.

Take `NC(=O)c1nsc(C(=O)N(CCCN2CCOCC2)C(C(=O)NC2CCCCC2)c2ccc(Cl)cc2)c1N` (centres undefined): the Potency entry is “inactive”. With `CC12CCC(C(=O)N3CCN(c4ncccn4)CC3)(c3nc4ccccc4nc31)C2(C)C` (centres undefined), the Potency is 4.11 µM (active). For `COc1ccc(S(=O)(=O)N2CCCCC2)cc1NC(=O)c1cc([N+](=O)[O-])ccc1N1CCOCC1` the value was “inactive”; for `CC(=O)c1sc(NC(=O)CCN2C(=O)C3CC=CCC3C2=O)nc1-c1ccccc1` (centres undefined), “inactive”. Turning to `C[C@H](NS(=O)(=O)c1ccc(Cl)cc1)C(=O)OCC(=O)N1CCOCC1`, the Potency result is “inactive”. Turning to `Cc1c(NC(=O)CN(C)CC(=O)Nc2ccc(F)c(F)c2F)c(=O)n(-c2ccccc2)n1C`, the Potency result was “inactive”.

Regarding `Cc1ccc2nnn(Cc3cccc(C(C)(C)C)c3O)c2c1`, the Potency entry is “inactive”.

Regarding `O=C(N[C@@H]1C/C=C\C[C@@H](CC(=O)N(CCO)Cc2ccccc2)C(=O)N[C@H](Cc2ccccc2)COC1=O)OCC1c2ccccc2-c2ccccc21`, the Potency result is “inactive”. As for `CC(C)[C@H](NC(=O)N1c2ccccc2NC(=O)[C@@H]1C(C)C)C(=O)N[C@H](C(=O)O)c1ccccc1`, the Potency result was “inactive”. `COc1ccc(C(=O)c2c3ccc([N+](=O)[O-])cc3[n+]([O-])n2CCCN)cc1`: the Potency entry is “inactive”. Consider `COc1cc(C(=O)NCC(=O)N2CC=C(c3ccccc3)CC2)cc(OC)c1OC`, for which the Potency result was “inactive”. As to `O=C(O)C1CCCN(S(=O)(=O)c2cccc3cccnc23)C1` (centres undefined), the Potency entry is “inactive”. Regarding `COc1cc(NS(=O)(=O)c2ccccc2)ccc1-n1nc(C)cc1C`, the Potency result is “inactive”. With `CCc1ccc(OCC(=O)N(Cc2ccccc2)C2CCS(=O)(=O)C2)cc1` (centres undefined), the Potency entry was “inactive”. In the case of `CN[C@H](C(=O)NC[C@H]1O[C@@H](n2cnc3c(N)ncnc32)[C@H](O)[C@@H]1O)[C@@H](C)OCc1ccccc1`, the Potency entry is “inactive”. For `O=C1C=C(c2ccnc3cc(Cl)ccc23)C[C@@H](c2ccc3c(c2)OCO3)C1` the value was “inactive”; for `COCC(C)n1c(SCC(=O)NC2CCCCC2C)nc2ccccc2c1=O` (centres undefined), “inactive”.

Turning to `Cc1cccc(OCCCC(=O)Nc2ccc(S(=O)(=O)N3CCCC3)cc2)c1`, the Potency was 18.4 µM (active).

In the case of `CC(C)(C)OC(=O)C[C@@H]1C/C=C\C[C@@H](CC(=O)N[C@H](CO)Cc2ccccc2)C(=O)NCCOC1=O`, the Potency entry is “inactive”. For `CC(C)C(=O)Nc1cccc(NC(=S)NC(=O)C(c2ccccc2)c2ccccc2)c1` the value was 16.4 µM (active); for `OC(COc1ccc(Br)cc1)CN1CCCC1` (centres undefined), “inactive”. Turning to `CN1/C(=C\C(=O)c2oc3ccccc3c2N)C(C)(C)c2ccccc21`, the Potency was 13 µM (active). As for `COc1cc(C(=O)Nc2oc(-c3ccccc3)c(-c3ccccc3)c2C#N)cc(OC)c1OC`, the Potency is 23.1 µM (active).

For the molecule `CCOC(=O)[C@H]1[C@H]2COc3cc(OC)ccc3[C@@H]2N2C(=O)CN(Cc3ccc(Cl)cc3)C(=O)[C@@]12C`, the Potency entry is “inactive”. Consider `CC(C)=CCCC(C)CN1CCC(n2nccc2NC(=O)c2ccccc2)CC1` (centres undefined), for which the Potency result was “inactive”.

The record behind these values is PubChem BioAssay AID504467 (National Center for Advancing Translational Sciences (NCATS), 2011).
